In the supplement of paper PMC11732987, “Enantioselective OTUD7B fragment discovery through chemoproteomics screening and high-throughput optimisation” (Communications Chemistry, 2025):
Values without a mark were called inactive.

Tests used:
Experiment in all cases: log2 ratio of Biotin-Ahx-Ub-VS probe labelling (fragment/DMSO); higher = less target engagement (more negative = stronger competition), active = hit call of the paper (q ≤ 0.05, log2 ratio ≤ -1)
Settings in all cases: compound concentration: 200 uM; treatment time: 3 h
ALG13 = target: T1, ALG13 (UniProt Q9NP73)
T1 sequence (whole entry): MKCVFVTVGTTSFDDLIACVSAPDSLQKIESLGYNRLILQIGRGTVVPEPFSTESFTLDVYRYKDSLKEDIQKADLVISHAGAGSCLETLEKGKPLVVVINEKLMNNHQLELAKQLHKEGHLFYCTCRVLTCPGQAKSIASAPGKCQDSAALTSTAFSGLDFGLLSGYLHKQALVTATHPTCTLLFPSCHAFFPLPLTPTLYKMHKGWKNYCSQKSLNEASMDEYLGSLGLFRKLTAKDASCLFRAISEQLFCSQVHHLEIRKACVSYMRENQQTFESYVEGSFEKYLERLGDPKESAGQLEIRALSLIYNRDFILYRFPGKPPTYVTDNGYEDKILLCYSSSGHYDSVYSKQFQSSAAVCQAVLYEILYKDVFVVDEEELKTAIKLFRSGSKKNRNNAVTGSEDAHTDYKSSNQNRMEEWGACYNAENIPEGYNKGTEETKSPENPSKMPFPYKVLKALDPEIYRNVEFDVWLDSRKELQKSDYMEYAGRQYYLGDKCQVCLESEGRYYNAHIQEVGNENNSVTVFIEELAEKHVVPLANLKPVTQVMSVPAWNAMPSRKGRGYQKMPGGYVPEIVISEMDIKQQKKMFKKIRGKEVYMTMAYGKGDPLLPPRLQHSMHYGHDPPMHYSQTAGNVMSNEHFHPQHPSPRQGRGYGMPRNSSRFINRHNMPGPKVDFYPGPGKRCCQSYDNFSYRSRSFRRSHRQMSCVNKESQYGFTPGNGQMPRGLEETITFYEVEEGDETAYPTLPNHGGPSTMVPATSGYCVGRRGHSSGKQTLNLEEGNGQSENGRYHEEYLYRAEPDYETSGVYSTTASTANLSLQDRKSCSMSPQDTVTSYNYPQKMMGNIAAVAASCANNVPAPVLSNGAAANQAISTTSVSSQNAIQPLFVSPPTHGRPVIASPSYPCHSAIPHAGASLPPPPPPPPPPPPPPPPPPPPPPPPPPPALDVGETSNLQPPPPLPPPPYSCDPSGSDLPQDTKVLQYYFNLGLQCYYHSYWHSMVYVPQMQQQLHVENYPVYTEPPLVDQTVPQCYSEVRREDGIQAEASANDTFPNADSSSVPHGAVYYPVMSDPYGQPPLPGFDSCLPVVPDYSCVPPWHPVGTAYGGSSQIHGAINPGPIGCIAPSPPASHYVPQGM
Summary of the method: (§1)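 Labelled DUBs were enriched with NeutrAvidin, digested with LysC and trypsin, and run by diaPASEF LC-MS/MS. The labelling used Biotin-Ahx-Ub-VS at 0.5 µM final for 1 h on HEK293T lysate (495 µg per sample) previously treated in triplicate with fragment at 200 µM or vehicle for 3 h. Values are average log2 fragment/vehicle ratios by unpaired t-test on global-median-normalised Spectronaut quantities of proteins with ≥2 unique peptides.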

ATXN3 = ATXN3 (UniProt P54252)
Sequence of ATXN3 (P54252 whole entry): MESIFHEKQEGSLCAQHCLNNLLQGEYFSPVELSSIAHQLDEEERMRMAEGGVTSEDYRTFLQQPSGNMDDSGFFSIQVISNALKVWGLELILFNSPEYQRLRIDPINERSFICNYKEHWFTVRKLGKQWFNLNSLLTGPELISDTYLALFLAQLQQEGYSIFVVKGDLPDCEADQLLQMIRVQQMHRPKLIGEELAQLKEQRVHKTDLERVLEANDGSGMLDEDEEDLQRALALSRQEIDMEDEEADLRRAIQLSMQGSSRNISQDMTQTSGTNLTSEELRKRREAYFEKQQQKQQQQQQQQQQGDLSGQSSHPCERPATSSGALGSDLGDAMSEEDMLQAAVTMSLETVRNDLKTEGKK
Summary of the method: as §1

BAP1 = target: T2, BAP1 (UniProt Q92560)
T2 sequence (whole entry): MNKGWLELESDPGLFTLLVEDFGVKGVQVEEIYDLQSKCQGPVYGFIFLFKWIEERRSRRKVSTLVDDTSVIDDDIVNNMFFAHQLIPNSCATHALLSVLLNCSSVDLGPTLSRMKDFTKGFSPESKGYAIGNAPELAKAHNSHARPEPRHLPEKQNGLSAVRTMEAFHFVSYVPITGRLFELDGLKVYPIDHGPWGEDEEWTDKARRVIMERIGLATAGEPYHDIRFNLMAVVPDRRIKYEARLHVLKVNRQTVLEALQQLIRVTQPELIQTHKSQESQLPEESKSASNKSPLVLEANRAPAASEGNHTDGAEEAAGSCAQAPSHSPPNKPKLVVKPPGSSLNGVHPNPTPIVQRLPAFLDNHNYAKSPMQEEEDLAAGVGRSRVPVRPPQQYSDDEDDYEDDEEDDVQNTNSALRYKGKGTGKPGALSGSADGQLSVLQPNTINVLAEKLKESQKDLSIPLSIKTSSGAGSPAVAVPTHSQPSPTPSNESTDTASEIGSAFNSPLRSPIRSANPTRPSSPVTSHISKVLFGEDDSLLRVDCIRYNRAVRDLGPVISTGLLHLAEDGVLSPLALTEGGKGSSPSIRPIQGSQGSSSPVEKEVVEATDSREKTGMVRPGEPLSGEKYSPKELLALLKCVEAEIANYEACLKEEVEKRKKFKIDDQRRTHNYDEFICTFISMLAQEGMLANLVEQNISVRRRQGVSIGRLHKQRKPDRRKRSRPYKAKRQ
Summary of the method: as §1

EIF3F = EIF3F (UniProt O00303)
Sequence of EIF3F (O00303 whole entry): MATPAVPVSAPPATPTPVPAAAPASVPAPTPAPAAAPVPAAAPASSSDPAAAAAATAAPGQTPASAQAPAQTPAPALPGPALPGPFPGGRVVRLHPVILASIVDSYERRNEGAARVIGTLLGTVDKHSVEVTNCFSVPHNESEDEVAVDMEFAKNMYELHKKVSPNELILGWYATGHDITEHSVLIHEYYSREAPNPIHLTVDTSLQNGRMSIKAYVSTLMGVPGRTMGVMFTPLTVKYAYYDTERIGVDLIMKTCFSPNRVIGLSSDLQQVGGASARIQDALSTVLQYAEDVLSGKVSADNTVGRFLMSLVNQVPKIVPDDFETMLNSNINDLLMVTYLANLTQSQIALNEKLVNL
Summary of the method: as §1

EIF3H = EIF3H (UniProt O15372)
Sequence of EIF3H (O15372 whole entry): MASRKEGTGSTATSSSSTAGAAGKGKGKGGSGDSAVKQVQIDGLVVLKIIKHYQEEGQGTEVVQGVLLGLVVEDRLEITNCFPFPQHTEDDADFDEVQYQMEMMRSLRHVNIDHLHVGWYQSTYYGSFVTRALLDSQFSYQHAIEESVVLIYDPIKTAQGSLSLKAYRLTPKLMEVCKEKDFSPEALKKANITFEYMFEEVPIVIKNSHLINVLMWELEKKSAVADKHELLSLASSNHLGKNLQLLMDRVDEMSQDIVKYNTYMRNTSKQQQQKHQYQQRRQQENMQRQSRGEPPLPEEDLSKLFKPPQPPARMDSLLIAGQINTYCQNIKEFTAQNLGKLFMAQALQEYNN
Summary of the method: as §1

FAM105A = target: T3, FAM105A (UniProt Q9NUU6)
T3 sequence (whole entry): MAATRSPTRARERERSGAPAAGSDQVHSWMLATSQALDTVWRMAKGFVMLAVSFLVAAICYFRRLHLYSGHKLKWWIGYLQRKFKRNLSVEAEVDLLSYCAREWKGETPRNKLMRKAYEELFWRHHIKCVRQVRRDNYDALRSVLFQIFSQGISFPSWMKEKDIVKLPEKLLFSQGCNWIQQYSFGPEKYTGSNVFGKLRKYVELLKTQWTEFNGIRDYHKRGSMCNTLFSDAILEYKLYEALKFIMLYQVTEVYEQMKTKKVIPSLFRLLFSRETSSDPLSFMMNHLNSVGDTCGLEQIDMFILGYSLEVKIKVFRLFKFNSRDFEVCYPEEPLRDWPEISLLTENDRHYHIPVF
Summary of the method: as §1

OTUB1 = OTUB1 (UniProt Q96FW1)
Sequence of OTUB1 (Q96FW1 whole entry): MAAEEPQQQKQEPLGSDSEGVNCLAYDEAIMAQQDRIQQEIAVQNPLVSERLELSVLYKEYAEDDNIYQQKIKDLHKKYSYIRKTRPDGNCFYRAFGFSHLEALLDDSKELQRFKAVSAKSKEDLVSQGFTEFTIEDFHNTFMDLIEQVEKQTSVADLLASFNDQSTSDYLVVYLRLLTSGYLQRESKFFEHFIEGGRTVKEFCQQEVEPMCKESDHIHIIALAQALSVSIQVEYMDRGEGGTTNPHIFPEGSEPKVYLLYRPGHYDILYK
Summary of the method: as §1

OTUD4 = target: T4, OTUD4 (UniProt Q01804)
T4 sequence (whole entry): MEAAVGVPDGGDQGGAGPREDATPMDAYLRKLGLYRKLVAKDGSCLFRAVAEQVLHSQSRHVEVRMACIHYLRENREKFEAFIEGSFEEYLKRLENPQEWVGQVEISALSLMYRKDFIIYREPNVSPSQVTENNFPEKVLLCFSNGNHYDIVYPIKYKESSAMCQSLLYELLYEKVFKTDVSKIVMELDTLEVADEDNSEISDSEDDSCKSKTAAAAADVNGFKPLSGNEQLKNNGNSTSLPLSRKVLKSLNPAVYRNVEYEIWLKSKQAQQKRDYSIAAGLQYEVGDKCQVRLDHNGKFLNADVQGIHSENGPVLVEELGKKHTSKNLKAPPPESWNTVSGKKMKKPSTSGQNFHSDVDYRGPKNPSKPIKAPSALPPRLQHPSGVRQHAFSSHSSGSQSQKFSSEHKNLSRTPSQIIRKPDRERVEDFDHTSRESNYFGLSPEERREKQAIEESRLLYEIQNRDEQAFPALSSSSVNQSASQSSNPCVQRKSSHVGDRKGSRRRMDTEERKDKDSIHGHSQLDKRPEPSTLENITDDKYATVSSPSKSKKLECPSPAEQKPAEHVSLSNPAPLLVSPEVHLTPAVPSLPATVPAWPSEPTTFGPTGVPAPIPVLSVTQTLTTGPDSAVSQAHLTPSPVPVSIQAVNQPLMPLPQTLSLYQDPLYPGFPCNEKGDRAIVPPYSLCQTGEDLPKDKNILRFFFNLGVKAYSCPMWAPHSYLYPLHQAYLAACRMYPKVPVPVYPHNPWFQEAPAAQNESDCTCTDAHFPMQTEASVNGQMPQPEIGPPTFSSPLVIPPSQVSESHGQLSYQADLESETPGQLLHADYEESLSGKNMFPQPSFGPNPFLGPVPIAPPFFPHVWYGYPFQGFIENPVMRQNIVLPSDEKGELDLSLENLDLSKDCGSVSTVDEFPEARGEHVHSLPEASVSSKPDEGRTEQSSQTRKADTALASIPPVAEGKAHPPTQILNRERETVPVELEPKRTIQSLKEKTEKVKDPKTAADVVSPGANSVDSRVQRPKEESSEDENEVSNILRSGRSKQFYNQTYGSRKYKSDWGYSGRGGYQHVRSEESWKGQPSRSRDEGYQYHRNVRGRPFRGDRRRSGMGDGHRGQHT
Summary of the method: as §1

OTUD5 = target: T5, OTUD5 (UniProt Q96G74)
T5 sequence (whole entry): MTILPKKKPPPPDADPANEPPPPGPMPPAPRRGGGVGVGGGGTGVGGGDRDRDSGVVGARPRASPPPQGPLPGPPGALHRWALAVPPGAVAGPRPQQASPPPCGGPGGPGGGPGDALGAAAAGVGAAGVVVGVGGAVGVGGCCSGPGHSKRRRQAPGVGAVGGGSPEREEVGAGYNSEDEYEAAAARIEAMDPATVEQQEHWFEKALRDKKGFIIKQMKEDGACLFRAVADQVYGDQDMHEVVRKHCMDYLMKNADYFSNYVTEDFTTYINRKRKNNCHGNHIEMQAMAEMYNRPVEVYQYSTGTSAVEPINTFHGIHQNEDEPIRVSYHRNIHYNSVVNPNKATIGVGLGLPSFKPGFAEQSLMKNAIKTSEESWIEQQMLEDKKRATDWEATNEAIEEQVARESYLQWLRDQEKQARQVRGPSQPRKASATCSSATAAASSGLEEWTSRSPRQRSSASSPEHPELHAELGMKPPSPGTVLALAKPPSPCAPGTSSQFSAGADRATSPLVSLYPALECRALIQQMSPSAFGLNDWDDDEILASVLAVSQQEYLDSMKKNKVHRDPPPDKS
Summary of the method: as §1

| SMILES | log2 ratio of Biotin-Ahx-Ub-VS probe labelling (ALG13) | log2 ratio of Biotin-Ahx-Ub-VS probe labelling (ATXN3) | log2 ratio of Biotin-Ahx-Ub-VS probe labelling (BAP1) | log2 ratio of Biotin-Ahx-Ub-VS probe labelling (EIF3F) | log2 ratio of Biotin-Ahx-Ub-VS probe labelling (EIF3H) | log2 ratio of Biotin-Ahx-Ub-VS probe labelling (FAM105A) | log2 ratio of Biotin-Ahx-Ub-VS probe labelling (OTUB1) | log2 ratio of Biotin-Ahx-Ub-VS probe labelling (OTUD4) | log2 ratio of Biotin-Ahx-Ub-VS probe labelling (OTUD5) |
| --- | --- | --- | --- | --- | --- | --- | --- | --- | --- |
| CS(=O)(=O)c1ccc(NC(=O)CCl)cc1 | -0.729 | -0.511 | -4.05 (active) | -0.0107 | 0.14 | -0.0733 | -0.133 | -0.368 | -0.613 |
| O=C(CCl)N1CCc2nc[nH]c2C1c1ccc(Cl)cc1 (configuration not stated) | -0.0235 | -0.508 | -1.65 (active) | -0.277 | 0.263 | 0.102 | 0.00111 | -0.508 | -1.26 (active) |
| O=C(CCl)N1CCCN(C(=O)c2ccc(Cl)cc2)CC1 | -0.303 | -0.712 | -0.719 | -0.31 | 0.393 | 0.113 | -0.428 | -0.424 | -0.688 |
